The whole screen tested about 330,000 compounds, of which about 4,100 (1.2%) were called active. No stated cut-off is given here; in the data, active means inhibition above about 50%; inactive means the rest. Only a selection was taken, and actives are over-represented in it overall.

The term inhibition denotes the change of the read-out against control, counted positive when it falls.

This experiment deals with Sentrin-specific protease 8 (Homo sapiens) (UniProt Q96LD8). The experiment in a line: blockers of human SENP8 peptidase activity – biochemical, luminescence, primary screen (AID 2540). The conditions noted are these: purified SENP8, Z-RLRGG-aminoluciferin cleavage, at 10 µM, stronger effect = higher value.
Chain of Sentrin-specific protease 8 (Homo sapiens) (Q96LD8 whole entry, looked up): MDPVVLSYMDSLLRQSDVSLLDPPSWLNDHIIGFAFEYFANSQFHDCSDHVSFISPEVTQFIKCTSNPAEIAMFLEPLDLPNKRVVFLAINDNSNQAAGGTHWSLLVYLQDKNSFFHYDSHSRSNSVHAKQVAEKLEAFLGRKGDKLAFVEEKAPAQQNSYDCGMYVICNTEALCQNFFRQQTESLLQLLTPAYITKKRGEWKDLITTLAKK
For the compound `Cc1ccccc1NS(=O)(=O)CCCCC(Cl)(Cl)Cl`, the inhibition was 7.88% (inactive). In the case of `Cc1cc(N/C=C\C(=O)c2ccc(Cl)c(Cl)c2)no1` it was -16.9% (inactive). In the case of `Nc1nonc1-c1noc(-c2ccc(Br)o2)n1` it was -7.25% (inactive); in that of `O=C(COc1ccccc1Cl)Nc1ccc(C(=O)c2ccc(C(=O)O)cc2)cc1`, 2.39% (inactive); in that of `COc1ccc(C(=O)Nc2ccccc2C(=O)N/N=C/c2ccc(O)c(OC)c2)cc1`, 96.1% (active).

In the case of `CCN1C(=NCc2ccc(OC)cc2)N[C@@H](CCc2ccccc2)[C@H](C(=O)NCc2ccc(OC)cc2)[C@H]1C`, the inhibition is -2.38% (inactive). As for `CCOc1ccc(NC(=S)N2CCC(NC(=O)c3ccccc3)CC2)cc1`, the figure is -6% (inactive); as for `COc1cc(/C=C(\C#N)c2nc3ccccc3[nH]2)ccc1O`, 91.8% (active). As for `Cc1nn(-c2ccccc2)c2c1C(=O)NC(=O)C(C)(C)C2`, the figure is 4.21% (inactive); as for `Cc1cc(N=Nc2ccc3ccccc3c2)ccc1O`, 95.5% (active); as for `CN(C(=O)c1cc2c(=O)n3ccccc3nc2s1)C1CCCCC1`, -2.55% (inactive). In the case of `COc1ccc(OC)c(-c2csc(-c3cccs3)n2)c1` it was -5.23% (inactive). As to `Cc1ccc(S(=O)(=O)NCCNC(C)c2ccc(Br)cc2)cc1` (stereo not given), the inhibition was 2.45% (inactive).

With `c1csc(-c2nc(-c3ccncc3)no2)c1`, the inhibition is 57.3% (active). As for `O=C(COC(=O)c1ccc(O)cc1O)NNC(=O)c1cccs1`, the figure is -4.38% (inactive); as for `CN(C)c1nnnn1-c1ccc(Cl)cc1`, 2.64% (inactive); as for `COc1cc(C#Cc2ccc3cc(CCCO)oc(=O)c3c2)cc(OC)c1`, 69.6% (active). In the case of `O=C(Nc1nnc(S(=O)(=O)N2CCOCC2)s1)c1cccc(Br)c1` it was 6.23% (inactive); in that of `Cc1ccc(Nc2cc(C)nc3c(C)ccc([N+](=O)[O-])c23)cc1`, -13.4% (inactive). For the compound `Cc1cc(Nc2cc(N3CCN(C)CC3)nc(Sc3ccc(NC(=O)C4CC4)cc3)n2)n[nH]1`, the inhibition is -3.96% (inactive). As for `O=C(CCCCCn1c(=S)[nH]c2ccsc2c1=O)NC1CCCCC1`, the figure is 0.315% (inactive).

Consider `O=C(c1ccc(S(=O)(=O)c2ccccc2)cc1)N1CCCCCC1`, for which the inhibition was -5.04% (inactive). In the case of `CCOc1ccc(C(=O)Nc2cccc(SC)c2)cc1` it was 82.4% (active).

As to `CCC(Cc1ccccc1)NC(=O)C1CCCCC1` (stereo not given), the inhibition was -7.47% (inactive).

For the compound `Cc1cc(C(F)(F)F)nn1CC(=O)N1CCCC1`, the inhibition was -6.86% (inactive). As for `Clc1ccc(COn2c(-c3ccc(Cl)cc3Cl)nc3ncccc32)cc1`, the figure is 1.77% (inactive); as for `CCN(CC)S(=O)(=O)c1ccc(-c2cn3ccc(C)cc3n2)cc1`, -1.4% (inactive); as for `O=C1c2ccccc2C(=O)N1CCC#Cc1ccc2cc(C3(O)CCCCC3)oc(=O)c2c1`, -2.91% (inactive). As for `CC1(C)CCSC(/C=C/c2ccccc2)=N1`, the figure is -3.81% (inactive); as for `COc1ccc(NC(=O)C2CCCN(S(=O)(=O)c3cccc4cccnc34)C2)cc1` (stereo not given), 6% (inactive); as for `N#CC1=C(N)C(C#N)(C#N)[C@H](c2ccsc2)[C@H]2COCC=C12`, -3.51% (inactive). For `Cc1ccnc(N2C(=O)c3ccc([N+](=O)[O-])cc3C2=O)c1`, the inhibition is 6.9% (inactive). As for `O=C(c1ccco1)N1CCN(C(=S)Nc2cc(F)cc(F)c2)CC1`, the figure is 2.74% (inactive). As for `CC1(C)Cc2ccccc2-c2nnc(-c3cccc(O)c3)n21`, the figure is -5.27% (inactive); as for `Cc1sc(NC(=S)NC(=O)c2cccs2)nc1-c1ccc(CC(C)C)cc1`, 13.2% (inactive). On to `Cc1ccc(NC(=O)CC2C(=O)N(Cc3ccccc3)C(=S)N2NC(=O)c2cccc(F)c2)c(C)c1` (stereo not given), for which the inhibition is -4.05% (inactive).

As for `CC(C)C(=O)Nc1cccc(C(=O)Nc2ccc3c(c2)OCO3)c1`, the inhibition is 1.49% (inactive). Turning to `NC1=NN(c2cccc(C(=O)O)c2)C(=O)C1`, the inhibition was -5.54% (inactive). As for `Fc1ccccc1-c1cc2cc3c(cc2cn1)OCO3`, the figure is 70.8% (active); as for `CC(CNc1ccc([N+](=O)[O-])cc1)NC(=O)c1ccccc1Br` (stereo not given), 0% (inactive). In the case of `Cc1ccc2c(c1)NCC(C(=O)NC1CCC(C)CC1)O2` (stereo not given) it was -10.8% (inactive). In the case of `COc1cccc(Nc2nc(N)c([N+](=O)[O-])c(NCc3ccco3)n2)c1` it was -2.27% (inactive); in that of `CCCCCN(C(=O)CCC(=O)OCCOc1ccc(OC)cc1)c1c(N)n(CCCC)c(=O)[nH]c1=O`, 6.98% (inactive); in that of `CC1=NN(C(N)=S)C(=O)C1N=Nc1cc(Cl)ccc1Cl` (stereo not given), 70.4% (active). In the case of `COC(=O)[C@@H](NC(=O)NCc1cccc(OC)c1)C(C)C`, the inhibition was 0.612% (inactive).

Take `O=[N+]([O-])c1c(NCCO)cc(Sc2nc3ccccc3s2)c2nonc12`: the inhibition is 85% (active). As for `Cc1nc(N2CCCCC2)sc1C=O`, the figure is 1.41% (inactive). In the case of `O=C(N/N=C/c1ccc(Cl)c(Cl)c1)c1ccc2nc[nH]c2c1` it was -2.15% (inactive); in that of `COc1ccc(C2=NN(c3nc4ccccc4s3)C(=O)C2)cc1`, 10.1% (inactive); in that of `COc1ccc(C(=O)OCC(=O)c2ccc(Cl)s2)c(OC)c1OC`, -5.24% (inactive). As for `O=C(CCN1C(=O)c2ccccc2C1=O)NNC(=O)c1ccc(Cl)cc1Cl`, the figure is -11.3% (inactive); as for `O=[N+]([O-])c1ccc(C=Nc2ccc(Cl)cc2Cl)s1`, 59.6% (active); as for `CC(C)CN(C(=O)CSc1nncn1C)C1CCS(=O)(=O)C1` (stereo not given), -3.63% (inactive).

Consider `Brc1ccc(-c2nnc(-c3ccccc3)o2)o1`, for which the inhibition is 35.5% (inactive). In the case of `Clc1ccc(C=NC23CN4CN(CN(C4)C2)C3)cc1` it was 8.45% (inactive). In the case of `N/C(=N\OC(=O)CCC1CCCCC1)c1ccccn1` it was 70.6% (active); in that of `CCCn1c(SCC(=O)c2ccc3c(c2)OCCO3)nnc1C(C)C`, 1.93% (inactive); in that of `Cc1ccc(NC(=O)c2ccc(S(=O)(=O)NCC3CCCO3)cc2)cc1C` (stereo not given), 9.11% (inactive). In the case of `CNC(=S)Nc1ccc([N+](=O)[O-])cc1`, the inhibition was -4.02% (inactive).

Consider `CC(C)CCN1CCN(C/C=C/c2ccco2)CC1CCO` (stereo not given), for which the inhibition is 4.76% (inactive). As for `O=C(Nc1ccccc1)OCc1cn(-c2ccc(Cl)cc2)nn1`, the figure is -2.31% (inactive). In the case of `O=C(/C=C/NCc1ccc(F)cc1)c1ccccc1` it was -2.04% (inactive). In the case of `CNC(=O)c1sc(NCc2ccccc2OC)nc1C` it was 0.124% (inactive); in that of `CN(CC(=O)NC1CCCC1)S(=O)(=O)c1cnc[nH]1`, -8.57% (inactive).

As for `COc1ccc(OC)c(S(=O)(=O)NCCC(C)C)c1`, the inhibition is 0.429% (inactive). As for `CCc1ccc2oc(-c3ccc(N)cc3)nc2c1`, the inhibition is 89.6% (active). Turning to `N#Cc1ccccc1NC(=O)c1ccc2c(c1)OCO2`, the inhibition is 0.633% (inactive). As for `O=c1c(-c2ccccc2)coc2cc(O)ccc12`, the figure is 55% (active); as for `CC(=O)N1CCN(C(=O)C2(NC(=O)Nc3ccc(C)cc3)CCCCC2)CC1`, 5.59% (inactive); as for `COc1ccc(OC)c(NC(=O)Cn2c(=O)oc3ccccc32)c1`, -1.75% (inactive).

On to `CCCCCC(=O)N1CCN(S(=O)(=O)c2ccc3c(c2)OCCCO3)CC1`, for which the inhibition is 0.168% (inactive).

In the case of `O=C1N/C(=C/c2cccs2)C(=O)N1Cc1ccc(F)cc1`, the inhibition was -10% (inactive). In the case of `O=C1/C(=C/c2cccs2)CCc2ccccc21` it was 96.5% (active). As for `Clc1ccc(CSc2nnc([C@@H]3CCCN3)o2)cc1`, the figure is -0.161% (inactive).

Regarding `O=C(O)c1ccc(/C=N/Nc2nc(N3CCCCC3)nc(N3CCCCC3)n2)cc1`, the inhibition was -10.8% (inactive).

As to `O=C(Nc1ccccc1)c1ccc2c(c1)OCCCO2`, the inhibition is 75.9% (active). For `O=C(Nc1cccc([N+](=O)[O-])c1)c1ccc2c(c1)OCO2`, the inhibition is 59.1% (active). As for `CC(=O)c1cnn(-c2cc(Oc3ccc(F)cc3)ncn2)c1C`, the figure is 9.6% (inactive); as for `COC(=O)c1ccc(Sc2ccc(F)cc2)c(N)c1`, -1.32% (inactive). In the case of `Cc1ccc(N(C(=O)c2ccc(S(=O)(=O)N(C)C)cc2)C2C=CS(=O)(=O)C2)cc1` (stereo not given) it was -5.23% (inactive); in that of `CC(CNc1ccc([N+](=O)[O-])c2cccnc12)Nc1c([N+](=O)[O-])cc(C(F)(F)F)cc1[N+](=O)[O-]` (stereo not given), -1.48% (inactive). As for `CN1CCN(Cc2nc3cc(NC(=O)COc4ccc([N+](=O)[O-])cc4)ccc3n2C)CC1`, the figure is 0.315% (inactive); as for `COc1ccccc1-n1c(-c2cc(-c3ccco3)[nH]n2)n[nH]c1=S`, 3.44% (inactive); as for `Cc1nn(CC(=O)Nc2ccc(F)cc2)c(=O)c2ccccc12`, 1.21% (inactive).

For the compound `COc1cc(C2C(C(=O)c3cccs3)=C(O)C(=O)N2CCN2CCOCC2)ccc1OCCC(C)C` (stereo not given), the inhibition is -3.6% (inactive). In the case of `COc1cc2ccccc2cc1C(=O)Nc1nc(C)c(C(C)=O)s1` it was -0.787% (inactive); in that of `Nc1ncc(-c2cc3ccccc3oc2=O)s1`, 84% (active); in that of `CC12CCC(C(=O)N(CCC#N)CCC#N)(CC1=O)C2(C)C` (stereo not given), -1.58% (inactive). For `COc1ccc(C(=O)NC(=S)Nc2ccc(Cl)cn2)cc1OC`, the inhibition is -13.1% (inactive). As for `COc1ccc(-c2csc(NC(=O)COC(=O)Cc3ccc(Cl)cc3Cl)n2)cc1`, the figure is 2.3% (inactive). As for `Cc1nc2cc(NC(=O)Nc3cccc(F)c3)ccc2n1C`, the figure is 90.8% (active); as for `COc1ccc(/C=C2\CCc3ccccc3C2=O)c(OC)c1OC`, -6.3% (inactive); as for `Cc1nnc(SCc2ccc(C(=O)c3ccc(Cl)cc3)o2)n1-c1ccccc1`, -8.59% (inactive). In the case of `Cn1nnnc1-c1cc(Cl)cc(Cl)c1` it was 3.44% (inactive). With `CCN1CC=C2C(C#N)=C(N)C(C#N)(C#N)[C@H](c3ccoc3)[C@H]2C1`, the inhibition was 50.7% (active).
